Assay outcomes (PubChem)
Shown is part of a subset that was picked to be rich in hits.
p53 PUMA act: mutant p53 pathway re-activators, primary screen, cell-based, SW480, luciferase, single point, HTS | SW480 PUMA-promoter luciferase, p53 mutant reactivation | activation, % at 9.98 µM | actives 1.5% (n = 28,000); in the data active means activation above about 52%; inconclusive means no clear call, values can overlap the other calls
NOMO-1 viab: NOMO-1 AML cell viability reduction, primary screen, STK33 inhibitor project, CellTiter-Glo luminescence | NOMO-1 AML viability, 72 h | actives 7.5% (n = 37,000) | AID 2330, 2010 | inhibition, % (test concentration not listed); in the data active means inhibition above about 80%; inconclusive means no clear call, values can overlap the other calls
STK33 kin inh: STK33 kinase inhibitors, primary screen, biochemical, luminescence, ADP-Glo, MBP substrate | Serine/threonine-protein kinase 33 (Homo sapiens), Q9BYT3 | inhibition, % at 12.5 µM | actives 0.44% (n = 27,000) | AID 2322, 2010; in the data active means inhibition above about 20%; inconclusive means no clear call, values can overlap the other calls
Target sequence (Q9BYT3 whole entry, looked up): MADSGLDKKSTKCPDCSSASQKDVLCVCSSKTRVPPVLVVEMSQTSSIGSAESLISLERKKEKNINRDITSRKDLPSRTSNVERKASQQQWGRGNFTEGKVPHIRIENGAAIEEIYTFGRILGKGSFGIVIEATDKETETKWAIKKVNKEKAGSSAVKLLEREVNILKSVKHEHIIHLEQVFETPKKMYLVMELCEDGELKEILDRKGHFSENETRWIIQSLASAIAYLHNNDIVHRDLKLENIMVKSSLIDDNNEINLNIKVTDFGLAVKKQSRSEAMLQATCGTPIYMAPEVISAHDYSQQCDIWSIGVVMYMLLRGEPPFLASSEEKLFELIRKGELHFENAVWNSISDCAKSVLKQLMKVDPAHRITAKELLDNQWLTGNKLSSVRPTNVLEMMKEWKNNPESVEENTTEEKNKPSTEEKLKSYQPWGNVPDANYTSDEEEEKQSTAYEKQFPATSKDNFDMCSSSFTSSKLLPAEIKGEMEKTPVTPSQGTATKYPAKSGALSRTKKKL
MITF inhib: inhibitors of MITF, primary screen, MITF inhibitor project, cell-based, luminescence. TRPM1 promoter luciferase, 24 h. inhibition, % (concentration not given with the values). actives 0.28% (n = 37,000). AID 2240, 2010; in the data active means inhibition above about 85%; inconclusive means no clear call, values can overlap the other calls; inactive means below about 68%;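 further: human melanocyte line stably carrying TRPM1 promoter luciferase reporter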
Starred values were filed as active, the others as inactive; u = inconclusive; x = no result shown.

SMILES | p53 PUMA act | NOMO-1 viab | STK33 kin inh | MITF inhib
O=c1[nH]c2ccccc2c2ccccc12 | 19 | 0 | 31* | -17
Cc1ccc(NC(=O)CN(c2ccc(Cl)c(C(F)(F)F)c2)S(C)(=O)=O)cc1 | -5 | 91* | -1 | -7
Cc1cc(C)n2nc(NCc3cccc([N+](=O)[O-])c3)nc2n1 | 13 | 9 | 0 | -5
CCCCCCCCNC(C)C(O)c1ccc(SC(C)C)cc1 (configuration not stated) | -57 | 120* | 3 | 11
CCc1ccc(-n2c(SCC(=O)Nc3cccc(C)c3)nnc2-c2ccccc2)cc1 | -73 | 71 | -5 | 63
CCOc1ccc(S(=O)(=O)NCCN2CCOCC2)cc1C | 3 | 20 | -4 | 0
C=C(C)Cn1c(SCc2nc3ccccc3[nH]2)nc2sc3c(c2c1=O)CCC3 | 15 | 28 | -2 | 32
CCCC1=C(C(=O)OCC)C(c2cc(Br)c(O)c(OC)c2)NC(=O)N1 (configuration not stated) | x | 0 | x | 0
COc1cc(C)c2c(=O)c3c(O)cc(O)cc3oc2c1 | x | 3 | 3 | 12
CC(C)N1CCN(c2ccc(OC[C@H]3CO[C@](Cn4cncn4)(c4ccc(Cl)cc4Cl)O3)cc2)CC1 | 2 | 31 | -2 | -6
COc1cc(/C=C/C(=O)N2CCC=CC2=O)cc(OC)c1OC | x | 119* | 2 | 62
CS(=O)(=O)Nc1ccc(C(=O)CC2(O)C(=O)Nc3ccc(Br)cc32)cc1 (configuration not stated) | 0 | -14 | 0 | -23
COc1cccc(OCC(=O)Nc2cccc(Oc3ccc4c(c3)C(=O)NC4=O)c2)c1 | 1 | -15 | 2 | 29
C[C@H](CO)N1C[C@H](C)[C@@H](CN(C)Cc2ccc(Cl)c(Cl)c2)Oc2c(NC(=O)Nc3ccc4c(c3)OCO4)cccc2C1=O | x | 82* | x | -8
COc1cc2c(c(OC)c1OC)-c1cc3c(cc1C[C@H]1C(=O)OC[C@@H]1C2)OCO3 | -46 | 106* | -7 | -8
C/C=C(/C)C(=O)O[C@@H]1c2cc(OC)c(OC)cc2-c2c(ccc(OC)c2OC)C[C@H]2C(=O)OC[C@H]12 | -29 | 117* | -5 | 4
C[C@H](CO)N1C[C@H](C)[C@H](CN(C)C(=O)Nc2ccc3c(c2)OCO3)Oc2c(NC(=O)Nc3ccc(C(F)(F)F)cc3)cccc2C1=O | x | 115* | x | 40
COc1ccc(CN(C)C[C@@H]2Oc3c(NC(=O)Nc4ccc(OC)cc4)cccc3C(=O)N([C@@H](C)CO)C[C@H]2C)cc1 | -10 | 93* | x | 57
C[C@H]1CN([C@@H](C)CO)C(=O)c2cc(NC(=O)Nc3ccccc3)ccc2O[C@H]1CN(C)Cc1ccc(C(F)(F)F)cc1 | x | 14 | -1 | 7
O=C1c2ccccc2C(=O)N1CCCc1nc(-c2ccccn2)no1 | 11 | 16 | -5 | -36
CC(Oc1cccc(NC(=O)c2ccc(Br)cc2)c1)C(=O)c1ccccc1 (configuration not stated) | -5 | 43 | 0 | 24
CCOC(=O)CS(=O)(=O)c1nc(-c2ccc(F)cc2)cc(C(F)(F)F)n1 | -70 | 135* | 8 | 42
C[C@H]1CN([C@@H](C)CO)C(=O)c2cccc(NC(=O)Nc3ccc4c(c3)OCO4)c2O[C@@H]1CN(C)Cc1ccc2c(c1)OCO2 | x | 6 | x | -17
C[C@H]1CN([C@@H](C)CO)C(=O)c2cc(NC(=O)Cc3ccccc3)ccc2O[C@H]1CN(C)Cc1ccc(C(=O)Nc2ccccc2N)cc1 | x | 108* | x | 5
COCCOC(=O)N1C(=O)[C@@]2(c3ccccc31)[C@H](C(=O)NC[C@H](O)c1ccccc1)[C@H]1C(=O)O[C@H](c3ccccc3)[C@H](c3ccccc3)N1[C@@H]2c1ccc(OCCO)cc1 | x | x | 5 | x
SMILES | p53 PUMA act | NOMO-1 viab | STK33 kin inh | MITF inhib
CC(CCc1ccccc1)N=c1c([N+](=O)[O-])nn(-c2ccccc2)n1O (configuration not stated) | -14 | 18 | -3 | 24
COC(=O)c1ccc(CSc2nnc(-c3cccc(Br)c3)o2)o1 | 3 | x | 3 | x
c1cnc(SCCCCOc2ccc3c(c2)CCC3)nc1 | 71* | 35 | -4 | -56
N#Cc1c(NC(=O)CCCOc2ccc(Cl)cc2Cl)sc2c1CCCC2 | 5 | 33 | -2 | -4
CNC(=O)c1c(N)sc2c1CCCCC2 | x | 126* | x | -10
COc1ccc(CN(C)C[C@@H]2OCCCC[C@@H](C)Oc3ccc(NC(=O)Nc4ccc(C(F)(F)F)cc4)cc3C(=O)N([C@H](C)CO)C[C@@H]2C)cc1 | x | 113* | 3 | -5
Cc1c(C2CCN(CCc3ccccc3)CC2)noc1-c1ccc(Cl)cc1 | x | 93* | 3 | -1
COc1ccc(Cl)cc1NC(=O)COc1ccccc1[N+](=O)[O-] | 23 | 21 | -5 | -24
C=C1C(=O)O[C@H]2[C@H]1C[C@H](OC(=O)/C(C)=C\C)/C(C)=C\CC[C@@]1(C)O[C@@H]21 | x | 121* | -2 | 33
C[C@H]1CN([C@@H](C)CO)C(=O)Cc2cc(NS(=O)(=O)c3ccc(F)cc3)ccc2O[C@@H]1CN(C)Cc1ccc(Cl)c(Cl)c1 | x | 57 | 1 | 16
C[C@@H]1CCCCO[C@H](CN(C)S(=O)(=O)c2ccc(Cl)cc2)[C@@H](C)CN([C@H](C)CO)C(=O)c2cc(NC(=O)Nc3ccc(C(F)(F)F)cc3)ccc2O1 | x | 98* | 1 | 15
COc1c(S(=O)(=O)N2CCCN(S(=O)(=O)c3ccc(Cl)c(Cl)c3OC)CC2)ccc(Cl)c1Cl | -1 | 12 | 3 | -20
O=[N+]([O-])c1ccc(S(=O)(=O)NCc2cccnc2)cc1 | 1 | -4 | 1 | 1
CCOc1ccc(NC(=O)c2c(NC(=O)c3ccco3)sc3c2CCCCC3)cc1 | -79 | 110* | 0 | 22
C[C@@H]1CN([C@@H](C)CO)C(=O)c2cc(NC(=O)Nc3ccccc3)ccc2O[C@@H]1CN(C)C(=O)Nc1ccc(C(F)(F)F)cc1 | -15 | 102* | 2 | 27
O=C(CSc1nnc(-c2cccnc2)n1C1CCCCC1)Nc1ccc(Cl)cc1 | -8 | 4 | -7 | -13
C[C@@]12C[C@@H](c3ccoc3)OC(=O)[C@H]1CC[C@@]1(C)C(C(=O)O)=CCC[C@@H]21 | -1 | x | 3 | x
O=S(=O)(Nc1ncccn1)c1ccc(NC(=S)Nc2ccc(Oc3ccccc3)cc2)cc1 | 6 | 21 | -2 | -8
c1ccc2[nH]c(CCn3c4c(c5ccccc53)CCCC4)nc2c1 | -14 | 35 | 1 | u
COc1cc2c(c(OC)c1OC)C[C@H]1COC(=O)[C@@H]1Cc1c-2cc(OC)c(OC)c1OC | -80 | x | -2 | x
COc1ccc(S(=O)(=O)Nc2ccc3c(c2)C(=O)N([C@H](C)CO)C[C@@H](C)[C@H](CN(C)Cc2ccc(C(=O)Nc4ccccc4N)cc2)O3)cc1 | x | -1 | x | 3
COc1ccc(S(=O)(=O)N(C)C[C@@H]2Oc3ccc(NC(=O)Nc4ccc5c(c4)OCO5)cc3CC(=O)N([C@H](C)CO)C[C@H]2C)cc1 | -6 | -12 | x | 0
COc1ccc(OCC(=O)Nc2sc3c(c2C#N)CCC3)cc1 | 94* | 28 | 1 | -80
C[C@H]1CN([C@@H](C)CO)C(=O)c2cccc(NC(=O)Nc3ccc(F)cc3)c2O[C@@H]1CN(C)Cc1ccc2c(c1)OCO2 | x | 72 | x | -16
CC(C)NC(=O)Nc1cccc2c1O[C@@H](CN(C)Cc1ccc(Cl)c(Cl)c1)[C@H](C)CN([C@H](C)CO)C2=O | -4 | 63 | x | 7
Cn1c(SCC(=O)c2ccc(Br)cc2)nnc1-c1cc2ccccc2o1 | -3 | 10 | -4 | -16
CCn1c2ccccc2c2cc(NS(=O)(=O)c3ccccc3)ccc21 | x | 136* | x | 49
C[C@H]1CN([C@@H](C)CO)C(=O)c2cc(NS(=O)(=O)c3ccc(F)cc3)ccc2O[C@@H]1CN(C)Cc1ccc(-c2ccccc2)cc1 | x | 100* | x | 2
CC(NC(=O)/C=C/C(=O)O)C(=O)NC(C(=O)NC(Cc1c[nH]c2ccccc12)C(=O)O)C(C)c1c[nH]c2ccccc12 (configuration not stated) | x | 6 | 150* | 7
